Source: PubChem BioAssay
POLB inh – DNA polymerase beta (human) inhibition; 340,000 compounds, 1.3% hits; Pol beta primer extension/strand displacement, fluorescence kinetic; Potency, µM (titrated, usually from 114 µM), inactives show at the top dose activity change, negative = inhibition, usual class: inhibitors; P06746; also: % is scaled to controls: 0 for no effect and ±100 for the full control effect
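Values derive from four-parameter Hill fits of normalized kinetic data: reads at 0 and 10 min following addition of 50 nM substrate to 10 nM Pol beta preincubated 15 min with compound.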
FEN1 inhibitor – inhibitors of human flap endonuclease 1; Recombinant FEN1 flap cleavage, fluorescence, 15 min; AID 588795; 390,000 compounds, 0.35% hits; Potency, µM (top dose mostly 114 µM), without a hit: at the top dose activity change, negative = inhibition, hits mostly inhibitors; P39748; also: % is scaled to controls: 0 for no effect and ±100 for the full control effect; nearly all actives have a fitted effect of over 65% in size
Target sequence (P39748 whole entry, looked up): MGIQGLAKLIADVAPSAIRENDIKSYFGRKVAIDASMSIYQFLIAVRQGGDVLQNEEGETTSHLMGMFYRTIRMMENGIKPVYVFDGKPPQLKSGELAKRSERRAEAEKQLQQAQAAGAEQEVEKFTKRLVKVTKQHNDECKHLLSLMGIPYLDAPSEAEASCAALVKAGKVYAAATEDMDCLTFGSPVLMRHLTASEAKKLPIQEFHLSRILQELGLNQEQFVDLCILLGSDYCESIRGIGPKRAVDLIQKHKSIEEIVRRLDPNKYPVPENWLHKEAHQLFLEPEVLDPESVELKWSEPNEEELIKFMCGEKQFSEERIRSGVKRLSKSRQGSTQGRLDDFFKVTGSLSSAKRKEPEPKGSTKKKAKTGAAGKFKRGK
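Concentration–response screening of FEN1 (10 nM): 15 min compound preincubation at room temperature, reaction started with 50 nM substrate and read at 0 and 15 min. Corrected, normalized data were fitted by a four-parameter Hill equation.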
Pol eta inh-1 – inhibitors of human DNA polymerase eta; AID 588591; recombinant Pol eta, fluorescent DNA replication assay; Q9Y253; Potency, µM (titrated, usually from 114 µM), for inactives: at the top dose activity change, negative = inhibition, usual class: inhibitors; 390,000 compounds, 1.2% hits; also: % is scaled to controls: 0 for no effect and ±100 for the full control effect
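Pol eta at 10 nM preincubated with compounds 15 min at room temperature; reaction started with fluorescent substrate (50 nM final) and read kinetically at 0 and 10 min.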
Pol iota inh – blocks human DNA polymerase iota activity; Pol iota fluorescent replication assay, 10 min; 390,000 compounds, 1% hits; Potency, µM (doses to about 115 µM), without a hit: top-dose activity, negative = inhibition, hits mostly inhibitors; AID 588590
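Fluorescent replication assay read twice, at 0 min and 10 min after adding 50 nM (final) substrate. Enzyme (10 nM) and compounds were first incubated 15 min at room temperature; enzyme-free buffer wells were negative controls.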
Pol kappa inh-1 – inhibitors of human DNA polymerase kappa; Q9UBT6; purified Pol kappa, fluorescent DNA synthesis assay, 10 min; Potency, µM (top dose mostly 107 µM), inactives show at the highest dose activity, negative = inhibition, most hits filed as inhibitors; 400,000 compounds, 0.53% hits; also: % is scaled to controls: 0 for no effect and ±100 for the full control effect
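First, compounds were pin-transferred onto 10 nM Pol kappa. After 15 min at room temperature, substrate was added to 50 nM final. Fluorescence was then measured kinetically at 0 and 10 min.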
WRN helicase inh – inhibitors of human WRN helicase. Potency, µM (doses to about 114 µM), for the others: top-dose activity change, negative = inhibition, most hits filed as inhibitors. 360,000 compounds, 0.46% hits. WRN helicase unwinding, fluorescent forked duplex, kinetic. AID 651768. Q14191; also: % is scaled to controls: 0 for no effect and ±100 for the full control effect; nearly all actives have a fitted effect of over 55% in size
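WRN at 20 nM final preincubated with compound 15 min at room temperature; reaction started with 100 nM fluorophore/quencher forked duplex oligonucleotide and 2 mM ATP final. Unwinding followed kinetically by red fluorescence (ex 525, em 598 nm).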
Pol kappa inh-2 – confirmation of human DNA polymerase kappa inhibitors | shares compounds with Pol eta inh-1 | purified Pol-kappa, fluorescent strand-displacement substrate | Potency, µM, most hits filed as inhibitors | 920 compounds, 76% hits
Pol eta inh-2 – Pol eta (human) inhibition, cherry-pick confirmation. shares compounds with Pol eta inh-1. Pol eta primer extension, TAMRA/BHQ fluorescence, 10 min. Potency, µM, hits mostly inhibitors. 2,600 compounds, 64% hits
* marks the source's active call; other numbers are inactive results; [ ] = another dose, or the depositor's remark. Only some compounds are listed: those with a hit (about 2.4% of all), similar ones and a draw of the others. Calls follow the shape of the dose curve; as a rule, active = well fitted curve in the direction sought with a large enough effect; inconclusive = small, poorly fitted or top-dose-only effect, or another doubt; inactive = no such curve, though single readings can be large; an effect the other way counts as inactive or inconclusive. Potency is read from the fitted curve at half-maximal effect.

Screening CCc1ccc(-c2cn3c(n2)sc2cc(C(=O)NCCc4ccc(OC)cc4OC)ccc23)cc1 returned POLB inh -9%, FEN1 inhibitor 5%, Pol eta inh-1 -16%, Pol iota inh 31% and Pol kappa inh-1 -6%.
COc1ccc(NC(=O)c2c[nH]n3c(=O)cc(C4CCN(C(=O)OC(C)(C)C)CC4)nc23)cc1Cl was read as POLB inh -3%, FEN1 inhibitor inconclusive, Pol eta inh-1 89µM*, Pol iota inh 23%, Pol kappa inh-1 -7%, WRN helicase inh -5%, Pol kappa inh-2 75* and Pol eta inh-2 85*.
CCOC(=O)c1c2c(n(Cc3ccccc3)c1C)C(=O)C(=O)c1ccccc1-2 was read as FEN1 inhibitor -16%, Pol eta inh-1 8.9µM*, Pol iota inh 40µM*, Pol kappa inh-1 -24%, WRN helicase inh -10% and Pol eta inh-2 85*.
`CC(=O)N1CCC2(CCN(Cc3nccs3)CC2)CC1` gave Pol kappa inh-1 0%[60.1 µM].
For CCOC(=O)c1cccc(Nc2ccc3cc(S(=O)(=O)N4CCCCC4)ccc3n2)c1 the results were POLB inh -3%, FEN1 inhibitor 4%, Pol eta inh-1 -19%, Pol iota inh 10% and Pol kappa inh-1 -10%.
COc1ccc(Br)cc1[C@@H]1Nc2ccc(C(=O)O)cc2[C@@H]2C=CC[C@@H]21 was read as POLB inh -22%, FEN1 inhibitor inconclusive, Pol eta inh-1 79µM*, Pol iota inh 25µM*, Pol kappa inh-1 35µM* and Pol eta inh-2 30*.
`c1cc2nc(C34CC5CC(CC(C5)C3)C4)[nH]c2cn1` gave POLB inh -29%, FEN1 inhibitor -8%, Pol eta inh-1 -16%, Pol iota inh 23%, Pol kappa inh-1 -13% and WRN helicase inh -4%.
Screening CC1(C)CC[C@]2(C(=O)O)CC[C@]3(C)C(=CC[C@@H]4[C@@]5(C)CC[C@H](O[C@@H]6O[C@H](C(=O)O)[C@@H](O)[C@H](O[C@@H]7OC[C@H](O)[C@H](O)[C@H]7O)[C@H]6O)C(C)(C)[C@@H]5CC[C@]43C)[C@@H]2C1 returned FEN1 inhibitor -7%, Pol eta inh-1 50µM*, Pol iota inh inconclusive, Pol kappa inh-1 inconclusive, WRN helicase inh -6%[11.6 µM] and Pol kappa inh-2 inconclusive.
`CCc1ccc(N=C2NC(=O)/C(=C/c3cc(OC)c(OC)c(OC)c3)S2)cc1` gave POLB inh -6%, FEN1 inhibitor 15%, Pol eta inh-1 -10%, Pol iota inh 14%, Pol kappa inh-1 3% and WRN helicase inh -27%.
For COC(=O)c1ccccc1NC(=O)c1cnn2c1NC(=C1CC1)C=C2C(F)F the results were FEN1 inhibitor -25%, Pol iota inh 18% and Pol kappa inh-1 3%.
For CNC(=S)N/N=C/c1c(Cl)cccc1Cl the results were POLB inh 95%, FEN1 inhibitor 1%, Pol eta inh-1 -3%, Pol iota inh 9%, Pol kappa inh-1 8% and WRN helicase inh 5%.
Screening COc1ccccc1C(=O)c1cn(CC(=O)Nc2ccccc2F)c2nc(C)ccc2c1=O returned POLB inh -1%, FEN1 inhibitor 0%, Pol eta inh-1 -11%, Pol iota inh 8% and Pol kappa inh-1 -14%.
For N#C/C(=C/c1ccc(N2CCCC2)c([N+](=O)[O-])c1)c1nc2ccccc2[nH]1 the results were POLB inh 53%, FEN1 inhibitor -18%, Pol eta inh-1 inconclusive, Pol iota inh 21%, Pol kappa inh-1 -1% and WRN helicase inh -8%.
For O=C1CC[C@H](C(=O)N[C@@H]2C[C@H]2c2ccccc2)N1 the results were Pol kappa inh-1 -4%[19.4 µM].
`COc1ccccc1Nc1cc2cc(Br)ccc2c(=O)[nH]1` gave FEN1 inhibitor 1%, Pol eta inh-1 20µM*, Pol iota inh inconclusive, Pol kappa inh-1 79µM*, WRN helicase inh -18%[57.1 µM] and Pol eta inh-2 67*.
CCOC(=O)N1CCN(/[N+]([O-])=N/Oc2ccc([N+](=O)[O-])cc2[N+](=O)[O-])CC1 was read as FEN1 inhibitor 9%, Pol iota inh inconclusive and Pol kappa inh-1 1%[60.1 µM].
COc1ccc2c(c1)oc(=O)c1cc(OC)ccc12 was read as POLB inh inconclusive, FEN1 inhibitor 0%, Pol eta inh-1 -12%, Pol iota inh -1%, Pol kappa inh-1 -5% and WRN helicase inh 1%.
Screening Cc1cc(=O)oc2cc(OCC(=O)N3c4ccccc4NC(=O)C3(C)C)ccc12 returned FEN1 inhibitor -4%, Pol eta inh-1 56µM*, Pol iota inh 40µM*, Pol kappa inh-1 inconclusive, WRN helicase inh -1%[11.6 µM] and Pol eta inh-2 inconclusive.
O=C(/C=C/c1ccco1)NC(=S)NNC(=O)c1ccco1 was read as POLB inh inconclusive, FEN1 inhibitor 2%, Pol eta inh-1 50µM*, Pol iota inh inconclusive, Pol kappa inh-1 -32%, WRN helicase inh -6%[11.6 µM] and Pol kappa inh-2 inconclusive.
Cc1ccc(NC(=O)c2c(C)oc3ccc(O)c(CN4CCCCCC4)c23)c(C)c1 was read as POLB inh 1%, FEN1 inhibitor 10%, Pol eta inh-1 -16%, Pol iota inh 0% and Pol kappa inh-1 0%.
For O=c1nc2s/c(=C\c3ccc(-c4ccccc4[N+](=O)[O-])o3)c(=O)n2nc1-c1ccccc1 the results were POLB inh 5µM*, FEN1 inhibitor -3%, Pol eta inh-1 inconclusive, Pol iota inh 7%, Pol kappa inh-1 -3%, WRN helicase inh 14µM* and Pol eta inh-2 76*.
`COc1ccccc1NC(=O)COc1ccc(/C=N/NC(=O)c2cccnc2)cc1` gave POLB inh -15%, FEN1 inhibitor 17%, Pol eta inh-1 2%, Pol iota inh 22%, Pol kappa inh-1 -1% and WRN helicase inh 6%.
For CC1(OC(=O)C2CCCC2)C(=O)C=C2C=C(c3ccsc3)N(C3CCCC3)C=C2C1=O (stereo not drawn) the results were POLB inh 10%, FEN1 inhibitor 3%, Pol eta inh-1 -2%, Pol iota inh inconclusive, Pol kappa inh-1 -4% and WRN helicase inh 12%.
For CN1CCN(c2ncc3ncc(=O)n(-c4ccccc4)c3n2)CC1 the results were Pol kappa inh-1 -4%[60.1 µM].
